Values joined by “and” are separate entries in the source; they are usually repeats but may differ in a detail not shown here. Equal entries are not always repeated. Inconclusive results are not listed. Values without a mark were called inactive. Active and inactive are the calls of the source. The call rests on the fitted dose curve; in most records, active means well fitted inhibition curve with a large enough effect in the signal ratio, with a control signal flat (not every such curve was filed as active); inconclusive means small, poorly fitted or top-dose-only effect, or effect the other way, or a change in a side signal; inactive means no such curve, though single readings can be large or run the other way; the % refers to the signal ratio.
Biological target: Retinoic acid receptor RXR-alpha (Homo sapiens) (UniProt P19793)
Sequence (P19793 whole entry, looked up): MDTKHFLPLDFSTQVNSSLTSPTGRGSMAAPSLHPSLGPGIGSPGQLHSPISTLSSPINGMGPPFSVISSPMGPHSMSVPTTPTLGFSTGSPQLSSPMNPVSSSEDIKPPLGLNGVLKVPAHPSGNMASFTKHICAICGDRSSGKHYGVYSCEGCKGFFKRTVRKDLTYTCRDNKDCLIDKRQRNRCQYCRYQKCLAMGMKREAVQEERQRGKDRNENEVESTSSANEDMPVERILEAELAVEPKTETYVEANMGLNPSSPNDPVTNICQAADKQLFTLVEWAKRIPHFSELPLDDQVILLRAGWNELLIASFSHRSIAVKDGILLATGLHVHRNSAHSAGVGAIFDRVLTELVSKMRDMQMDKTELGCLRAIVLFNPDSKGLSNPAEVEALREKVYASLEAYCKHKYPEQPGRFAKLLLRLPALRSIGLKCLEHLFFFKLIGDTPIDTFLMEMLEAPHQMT
Assay: qHTS assay for small molecule antagonists of retinoid X receptor alpha signaling (AID 588546)
Details: HEK293T RXRa-UAS-bla, beta-lactamase ratio, antagonist mode
From the text: NIH Chemical Genomics Center [NCGC] U.S. Environmental Protection Agency [EPA] National Institutes of Environmental Health Sciences [NIEHS] National Toxicology Program [NTP] NCGC Assay Overview The Retinoid X receptor (RXR), a nuclear hormone receptor is expressed in liver, spleen, placenta, epidermis, central nervous system. These receptors are able to form homo and heterodimers with other nuclear receptors and due to this heterodimerizing ability, RXR functions as master regulators producing diverse physiological effects. Three subtypes of RXR exist; alpha, beta and gamma. Retinoid X receptor alpha (RXR-alpha) has potential roles in metabolic signaling pathways, skin alopecia, dermal cysts, cardiac development, insulin sensitization etc. Therefore screening environmental chemicals on RXR-alpha signaling can be used for the studies focused on such therapeutic applications.
NCGC Assay Protocol Summary Using a beta-lactamase reporter-gene under control of Retinoid X receptor--alpha (RXR-alpha) response element, a cell-based assay [GeneBLAzer (RXR-alpha -UAS-bla assay developed by Invitrogen] was used to measure RXR-alpha ligands signaling. GeneBLAzer RXR-alpha -UAS-bla HEK293T cells were used with assay medium containing 2% charcoal-stripped FBS. The assay was performed in clear bottom black Greiner 1536-well plates. Library compounds were measured for their ability to inhibit the reporter gene activity. Compounds were screened in a titration series in 1536-well format. The fluorescence intensity (405 nm excitation, 460/530 nm emission) was measured using an EnVision plate reader. Data was normalized relative to 9-cis-retinoic acid control (500 nM, 100%), and DMSO only wells (basal, 0%). Concentration-response titration points for each compound were fitted to the Hill equation yielding concentrations of half-maximal inhibition (IC50) and maximal response (efficacy) values. qHTS protocol for RXR-alpha beta-lactamase assay in antagonist mode [Step] [Parameter] [Value] [Description] 1. Reagent; 5 uL; 2500 cells/well 2. Incubation; 37 C for 4 hrs 3. Compounds; 23 nL; 0.59 nM to 92 uM 4. Controls (DMSO); 23 nL 5. Agonist (Stimulator); 1uL; 9-cis-retinoic acid at 500 nM and 100 nM final concentrations 6. Incubation; 37 C for 18 hrs 7. Detection reagent; 1 uL of CCF4-dye 8. Incubation; RT for 2 hrs 9. Detection; Fluorescence; Envision plate reader
On the % scale 0 is the no-effect control and ±100 the full control effect.

Compound	max response	Potency
OCCOCCOCCOCCO	-5.67%	–
O=C(O)C(c1ccc(Cl)cc1)c1ccc(Cl)cc1	12.2%	–
CC(C)(C)c1ccc(C(=O)O)cc1	-3.02%	–
CC(C)OB(OC(C)C)OC(C)C	0.387%	–
CCOC(=O)CCCCCCCCC(=O)OCC	0.487%	–
C=Cc1ccccc1Br	-9.99%	–
CCCCCCc1ccc(N)cc1	-10.1%	–
O=C(OCC1CCC2OC2C1)C1CCC2OC2C1 (stereo not given)	-6.03%	–
CCCCCCCC/C=C\CCCCCCCCCCCCC	1.65%	–
C=C(C)C(=O)OCCCCCCCCCCCC	6.49%	–
CNc1nc(=O)n(C2CCCCC2)c(=O)n1C	4.07%	–
CCCCCCCCCCCCCCCC	-1.47%	–
CC(=O)c1c(C)c([N+](=O)[O-])c(C(C)(C)C)c([N+](=O)[O-])c1C	-4.43%	–
O=C(O)CCCCCCCCCCC(=O)O	7.09%	–
CC(C)c1ccc(C(C)C)cc1	9.54%	–
CC(C)(C)c1n[nH]c(=O)n(N)c1=O	-3.59%	–
O=C(Cl)c1ccc(C(=O)Cl)cc1	2.6%	–
Cc1ccc2c(c1)C(=O)OC2=O	-14.4%	–
CCCCCCCCCCCC(=O)N(C)CC(=O)O	6.82%	–
CCCCOCC(C)O (stereo not given)	-37.2% and 3.13%	–

Compound	max response	Potency
CCCCNS(=O)(=O)c1ccccc1	5.33%	–
O=[N+]([O-])c1ccc(O)cc1C(F)(F)F	–	7.94 µM (active)
Fc1ccc(Br)cc1	4.33%	–
COc1ccccc1NC(=O)CC(C)=O	-16%	–
CCCCCC1CCC(=O)O1 (stereo not given)	2.03%	–
COC(=O)CCSCCC(=O)OC	-2.91%	–
C[Si](C)(C)N[Si](C)(C)C	1.24%	–
CCOCCOCCOC(C)=O	7.1%	–
CCCCCCCC/C=C\CCCCCCCC(=O)OC	-0.729%	–
CCCCCCCC(=O)Oc1c(Br)cc(C#N)cc1Br	-20.9%	–
O=c1oc(=O)c2cc3c(=O)oc(=O)c3cc12	-12.6%	–
COC(=O)c1ccc(I)cc1S(=O)(=O)NC(=O)Nc1nc(C)nc(OC)n1	-12.1%	–
COC(=O)c1ccc(CNS(C)(=O)=O)cc1S(=O)(=O)NC(=O)Nc1nc(OC)cc(OC)n1	13.2%	–
CCCCCCCCCCO	6.68% and -9.14%	–
CS(=O)(=O)c1ccc(Cl)cc1	-18.5%	–
CCCCOCCOCCOCCO	-1.08%	–
O=C1CCCC/C=C/CCCCCCCCCO1	5.91%	–
C=CCOc1nc(OCC=C)nc(OCC=C)n1	0.817%	–
CNc1nc(=O)n(C2CCC(O)CC2)c(=O)n1C (stereo not given)	4.66%	–
CC(Cl)(Cl)C(=O)OCCOc1cc(Cl)c(Cl)cc1Cl	0.808%	–
